Nrf2 block: Nrf2 pathway inhibition. A549 ARE-Fluc reporter, luciferase luminescence, 18-24 h. Potency, µM (titrated, usually from 46 µM), for the others: at the top dose activity change, negative = inhibition, actives largely listed as inhibitors. 360,000 compounds, 2.1% hits; note: % is set by controls: 0 for no effect and ±100 for the full control effect; nearly all actives have a fitted effect of over 60% in size
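In this cell-based qHTS, ARE-driven firefly luciferase in A549 cells reports Nrf2 activity; the luminescent signal after BugLite lysis is the measured value, with a prior CellTiter-Fluor read for cell health.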
TrxR1 inh: inhibitors of rat thioredoxin reductase 1. O89049. recombinant rTrxR1, NADPH fluorescence consumption, selenite substrate. Potency, µM (highest dose often 114 µM), for inactives: at the top dose activity change, negative = inhibition, usual class: inhibitors. 390,000 compounds, 1% hits; note: % is set by controls: 0 for no effect and ±100 for the full control effect; nearly all actives have a fitted effect of over 65% in size
Target sequence (O89049 whole entry, looked up): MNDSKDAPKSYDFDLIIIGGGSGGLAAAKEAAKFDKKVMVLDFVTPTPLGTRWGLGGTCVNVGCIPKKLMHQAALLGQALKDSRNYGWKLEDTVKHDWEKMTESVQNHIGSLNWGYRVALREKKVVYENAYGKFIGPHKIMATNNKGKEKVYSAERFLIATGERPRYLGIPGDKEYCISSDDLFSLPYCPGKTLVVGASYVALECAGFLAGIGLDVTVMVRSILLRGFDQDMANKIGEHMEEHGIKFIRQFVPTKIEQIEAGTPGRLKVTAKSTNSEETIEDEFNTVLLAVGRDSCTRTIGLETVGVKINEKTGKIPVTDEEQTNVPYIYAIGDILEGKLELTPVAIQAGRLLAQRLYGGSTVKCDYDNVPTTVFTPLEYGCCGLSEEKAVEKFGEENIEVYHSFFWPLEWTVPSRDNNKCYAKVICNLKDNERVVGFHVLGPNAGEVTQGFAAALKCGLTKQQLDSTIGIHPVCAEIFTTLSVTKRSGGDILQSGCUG
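Rat TrxR1 (90 nM in the dispensed reagent) was pre-reduced with 400 uM NADPH for 5 min at room temperature, then incubated with compound for 15 min. After 400 uM selenite was added, NADPH fluorescence (Ex 340/Em 450 nm) was followed for 8 min.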
GALK inh: galactokinase (human) inhibition; 270,000 compounds, 0.007% hits; Potency, µM (series often up to 57.5 µM), without a hit: at the highest dose activity change, negative = inhibition, most hits filed as inhibitors; Purified GALK, Kinase-Glo residual ATP luminescence; P51570; note: % is set by controls: 0 for no effect and ±100 for the full control effect
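Compounds were pin-transferred into ATP buffer (35 uM final), then GALK plus galactose (5 nM, 100 uM final) was added. After 1 h at room temperature, Kinase-Glo Plus was added and luminescence read after 10 min.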
A549 tox: A549 cytotoxicity, counter-screen for Nrf2 inhibitors; A549 ARE-Fluc cells, CellTiter-Fluor viability, 18-24 h; Potency, µM (highest dose often 46 µM), without a hit: at the top dose activity change, negative = cytotoxicity, hits mostly inhibitors; 390,000 compounds, 0.16% hits; note: % is set by controls: 0 for no effect and ±100 for the full control effect
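Cytotoxicity counterscreen: CellTiter-Fluor fluorescence was measured in A549 ARE_Fluc cells after 18-24 h of compound exposure in a concentration series. The subsequent BugLite luminescent read reports ARE-luciferase activity.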
Nrf2 ARE act: activators of Nrf2 (ARE) signaling; 410,000 compounds, 0.31% hits; Potency, µM (series often up to 46.1 µM), for inactives: at the top dose activation, usual class: activators; AID 624171; AREc32 ARE-luciferase reporter (MCF7-derived line), luminescence, 24 h; note: % of control where 0% means no effect; nearly all actives have a fitted effect of over 65% in size
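Steps: seed AREc32_Fluc cells (1000/well, 5% FBS OPTI-MEM); incubate overnight at 37 deg C; add 23 nL compound; incubate 24 hr; add Steady-Glo; hold 30 min RT; read luminescence.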
TrxR1 substrate: substrates of rat thioredoxin reductase 1 | 390,000 compounds, 0.01% hits | O89049 | purified TrxR1 substrate turnover, NADPH consumption readout | Potency, µM (doses to about 114 µM), inactives show top-dose activity change, negative = substrate turnover; note: % is set by controls: 0 for no effect and ±100 for the full control effect; nearly all actives have a fitted effect of over 50% in size
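Rat TrxR1, dispensed at 90 nM, was prereduced with 400 uM NADPH (final) for 5 min at ~22 deg C, then incubated with compound 15 min before 400 uM selenite. A first-read NADPH fluorescence drop versus no-compound background flagged substrates.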
Starred values were filed as active, the others as inactive; ? = inconclusive; nt = no result given; [ ] = dose if it differs, or a comment. Rows were chosen to be rich in hits. Some 3% of all compounds tested hit in one or more screens of this group. Calls come from the whole dose curve; as a rule, active = well fitted curve in the direction sought with a large enough effect; inconclusive = small, poorly fitted or top-dose-only effect, or another doubt; inactive = no such curve, though single readings can be large; an effect the other way counts as inactive or inconclusive. Potency is the fitted concentration of half-maximal effect.

SMILES | Nrf2 block | TrxR1 inh | GALK inh | A549 tox | Nrf2 ARE act | TrxR1 substrate
COc1ccc(S(=O)(=O)N(C)c2ccc(C(=O)N3CCCCC3)cc2)cc1 | ? | -7% | 4% | -10% | 0% | -9%
COc1cc(C2Nc3ccccc3C(=O)N2Cc2ccccc2)ccc1OCc1ccc(NC(C)=O)cc1 (centres undefined) | 14% | nt | nt | 0% | nt | nt
CNc1ccc(Br)cc(C(=O)/C=C/c2ccc3c(c2)OCO3)c1=O | ? | 14µM* | -6% | -20% | ? | -10%
COc1cccc(S(=O)(=O)NCc2ccc(C(=O)N3CCN(c4ccccc4)CC3)cc2)c1 | ? | 27% | -6% | 2% | 0% | 0%
Cc1nnc(SCc2ccc(Cl)cc2)c2cc3occc3n12 | ? | 25% | nt | ? | 7% | 6%
CSC1=C(C#N)C(c2ccccc2Cl)C2=C(N1)c1ccccc1C2=O (centres undefined) | -18% | 50µM* | nt | 0% | 2% | -6%
COc1cc(C2c3c(n[nH]c3C)C(=O)N2c2ccc(C)cc2)ccc1O (centres undefined) | -17% | 32µM* | 1% | -3% | 3% | 7%[57.1 µM]
CCc1nc2cccnc2n1-c1ccc(CC(=O)Nc2ccc(C)cc2)cc1 | -24% | 30% | nt | -1% | 4% | 13%
CCN(CC)c1cc(C)c2cc(NC(=O)c3ccc(Br)o3)ccc2n1 | 12µM* | ? | nt | ? | 0% | -5%
CCC1(C)Cc2c(sc3nnn(Cc4ccccc4Cl)c(=O)c23)CO1 (centres undefined) | 15µM* | 3% | -3% | -14% | -1% | 3%
CCOC(=O)c1ccc(N2C(=O)C3C(C2=O)C(C(=O)c2ccc(Cl)cc2)N2CCCC32)cc1 (centres undefined) | 14% | 3.5µM* | -2% | -16% | 14µM* | -1%
CCC(=O)N1CCc2cc(Br)cc(S(=O)(=O)CCC(=O)Nc3ccc(C)c(F)c3)c21 | -6%[9.27 µM] | 21% | nt | 2% | 0% | 5%[2.29 µM]
CC(=O)c1cccc(NC(=O)CSc2ncc3c(n2)-c2cc(Cl)ccc2N(Cc2ccccc2)S3(=O)=O)c1 | -21% | 15%[57.1 µM] | nt | -20% | 5% | 11%[57.1 µM]
CCOc1ccc(-c2cnc(NCc3cccc(Cl)c3)n2C)cc1 | 13% | 2% | nt | -7% | 5% | 8%[11.4 µM]
Cc1cc(NC(=O)CSc2ncnc3sccc23)no1 | -5% | 17% | -1% | 6% | 8% | 3%
CC(=O)OC1(C(C)=O)CCC2C3CC(C(F)(F)F)C4=CC(=O)CCC4(C)C3CCC21C (centres undefined) | -14% | 16µM* | nt | -6% | 7.1µM* | 0%
CN1C/C(=C\c2ccc(N3CCOCC3)cc2)C(=O)/C(=C/c2ccc(N3CCOCC3)cc2)C1 | 12% | ? | nt | -11% | 11µM* | ?
CCOC(=O)CNC(c1ccccc1)c1cc(Br)ccc1NC(=O)CCN1CCOCC1 (centres undefined) | 9% | ? | 0% | 11% | ? | 10%
CCCCCn1c(Sc2nc3ccccc3s2)nc2c1c(=O)[nH]c(=O)n2C | 16µM* | 19% | 0% | -10% | 8% | 4%
O=C1CCCN1CCCNC(=S)Nc1ccc(Br)cc1Cl | 7% | 40µM* | 0% | -2% | 0% | 10%[0.0914 µM]
COC1OC(COC(=O)c2ccccc2)C(OC(=O)c2ccccc2)C1OC(=O)c1ccccc1 (centres undefined) | -20% | 29% | -2% | -5% | 0% | 3%
COc1cc(OC)c2ccc(=O)oc2c1C(CCN1CCCC1)c1ccc2c(c1)OCO2 (centres undefined) | 11% | 4% | 0% | 18µM* | 1% | -7%
CCOc1ccc(CNC(=O)C2CCN(C(=O)N3CC(CC)Oc4ccc(C)cc43)CC2)cc1OC (centres undefined) | -25% | 20% | nt | -2% | 4% | -3%
C/C(=N/NS(=O)(=O)c1ccc(Cl)cc1)c1ccncc1 | -4% | 25µM* | 4% | -6% | 0% | 2%
CCOc1ccc(CCNC(=O)c2ccc(Cn3c(=O)c4cccn4c4cccnc43)cc2)cc1 | 12µM* | 7% | nt | ? | -1% | 12%
SMILES | Nrf2 block | TrxR1 inh | GALK inh | A549 tox | Nrf2 ARE act | TrxR1 substrate
COc1ccc(CNC(=O)CCc2c(C)nc3cc(-c4ccccc4OC)nn3c2C)cc1 | -25% | -16% | 5% | 14% | -1% | 5%
Cc1ccc(CC(=O)N2CCN(c3cccc(C(F)(F)F)c3)CC2)cc1 | -3% | -3% | -1% | 1% | 3% | -3%
COc1cc(NC(=O)CSc2ncc3c(n2)-c2ccc(Cl)cc2N(Cc2ccccc2)S3(=O)=O)cc(OC)c1 | -2% | -1%[57.1 µM] | nt | -1% | 0% | -4%[57.1 µM]
CC1=C(c2ccc(Cl)cc2)S(=O)(=O)N=C1N1CCN(c2cccc(C(F)(F)F)c2)CC1 | ? | 19% | nt | -9% | 0% | -5%
Cc1ccc(/C=C/C(=O)NCCc2ccccc2)o1 | 24% | 14µM* | -9% | 16% | 5%[9.22 µM] | 5%
COc1ccccc1N(/N=C1\Sc2ccccc2C1=O)C(C)=O | -1% | 7% | -4% | -5% | 14µM* | -8%
CCOc1ccc(CCNC(=O)Cn2c(C)c3cnn(-c4ccccc4)c(=O)c3c2C)cc1 | -17% | -10% | nt | 3% | 0% | -9%
O=C(O)c1cccc(Cn2c(Cl)c(/C=N/NC(=O)c3cccc(O)c3)sc2=O)c1 | 4% | -8% | -4% | 1% | -1% | -7%
COc1cc2c(OC(C)=O)c3c(c(-c4ccc5c(c4)OCO5)c2cc1OC)C(=O)OC3 | ? | -36% | -2% | ? | 17% | 41%
COc1cc(CN(C(=O)c2ccc(OC(C)C)cc2)c2ccccn2)cc(OC)c1OC | 5.2µM* | 0% | nt | -5% | 4% | -13%
Cc1noc(C)c1-c1cccc(-c2nn3c(=O)cc(N4CCNCC4)nc3s2)c1 | -3% | nt | nt | 1% | nt | nt
CCCc1ccc(S(=O)(=O)N2CCC(Oc3ccc(-n4cnnn4)cc3)CC2)cc1 | ? | 15% | nt | 0% | 0% | -4%
CCOC1(c2ccccc2)CC1C(=O)N/N=C/c1cccc([N+](=O)[O-])c1 (centres undefined) | 18µM* | 22% | 2% | -8% | 9% | 4%
COc1ccc(C(CCN2CCOCC2)c2c(OC)cc(OC)c3ccc(=O)oc23)cc1 (centres undefined) | -4% | 10% | nt | 15µM* | 4% | 2%
Cc1ccc(CNC(=O)Cn2c(=O)n(-c3ccc(C)cc3)c(=O)c3c2c2cc(C)ccc2n3C)cc1 | 7% | -1% | nt | 9% | -1% | 10%
Clc1nc(NCc2cccs2)c2[nH]cnc2n1 | 23µM* | 1% | nt | -2% | nt | -2%
Cc1ccc2nc(N3C(=O)C(O)=C(C(=O)c4ccco4)C3c3cccs3)sc2c1 (centres undefined) | ? | ? | -7% | 15µM* | ? | -5%[57.1 µM]
